IL1B secr inh – inhibitors of inflammasome signaling (IL-1 beta secretion); THP-1 LPS/ATP IL-1B secretion, AlphaLISA, 16 h; active compounds read low; activity change, % at 57.5 µM; hit rate 4.7% among 360,000; AID 743279; in the data active = activity change below about -50%; inconclusive = mostly about -30% to -49%
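Secreted IL-1B measured by AlphaLISA bead assay after 16 h compound exposure of THP-1 cells; compounds (final up to 57.5 uM) added 1 h before LPS (250 ng/mL) and ATP (1.25 mM) stimulation; lower signal means less secretion.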
DT40 TDP1 no CPT – qHTS for Inhibitors of human tyrosyl-DNA phosphodiesterase 1 (TDP1): qHTS in cells in absence of CPT; DT40 Tdp1-/- hTDP1 cells, no CPT, ATP luminescence, 48 h; Potency, µM (series often up to 46.2 µM), for the others: at the highest dose activity change, negative = growth inhibition, actives largely listed as inhibitors; hit rate 15% among 420,000; note: potency is the fitted concentration of half-maximal effect; nearly all actives have a fitted effect of over 55% in size
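Stably hTDP1-transfected Tdp1-null chicken DT40 cells were treated with library compounds minus camptothecin and grown for at least 48 hr at 37 °C, after which cellular ATP was quantified by luminescence.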
uPA surface inh – cell surface uPA generation inhibition; cell surface uPA generation assay, qHTS; Potency, µM (titrated, usually from 38.3 µM), for inactives: at the highest dose activity change, negative = inhibition, usual class: inhibitors; hit rate 0.31% among 330,000; AID 540303; active = well fitted inhibition curve with a large enough effect; inconclusive = small, poorly fitted or top-dose-only effect; inactive = no such curve, though single readings can be large or run the other way; tested in mouse RAW 264.7 cells; note: potency is the fitted concentration of half-maximal effect; nearly all actives have a fitted effect of over 55% in size
TDP1 cell CPT – growth inhibition of DT40 Tdp1-/-;hTDP1 cells with camptothecin (screen for TDP1 inhibitors) | chicken DT40 Tdp1-/-;hTDP1 cells + 20 nM CPT, ATP luminescence, 48 h | Potency, µM (titrated, usually from 46.2 µM), for the others: at the top dose activity change, negative = growth inhibition, hits mostly inhibitors | AID 686979 | hit rate 12% among 420,000; note: potency is the fitted concentration of half-maximal effect; nearly all actives have a fitted effect of over 55% in size
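Chicken DT40 Tdp1-/- cells complemented with human TDP1, 400 cells/well, exposed to compounds plus 20 nM camptothecin for at least 48 h at 37 C; viability read as ATP content by CellTiter-Glo luminescence.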
HT1080-NT tox – kills 2HG-producing HT-1080-NT fibrosarcoma cells | hit rate 1.6% among 360,000 | HT-1080-NT fibrosarcoma viability, CellTiter-Glo ATP luminescence, 48 h | Potency, µM (highest dose often 46.1 µM), for the others: at the highest dose activity, negative = less viability, hits mostly cytotoxic;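 note: NT is the 2HG producing partner of a matched IDH1 knockdown line; potency is the fitted concentration of half-maximal effect; 0% = DMSO-treated cells and -100% = media-only wells without cells; nearly all actives have a fitted effect of over 55% in size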
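Luminescent CellTiter-Glo readout after 48 hours of compound exposure at 37 degrees C defined viability of HT-1080-NT cells. Activity was normalized to DMSO wells and cell-free media wells; concentration-response curves were fitted and assigned curve classes.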
HT1080 IDH1KD tx – kills HT-1080 cells with IDH1 knockdown | HT-1080 IDH1 knockdown viability, ATP luminescence, 48 h | Potency, µM (series often up to 46.1 µM), for the others: top-dose activity, negative = toxicity, actives largely listed as cytotoxic | hit rate 2% among 360,000;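 note: potency is the fitted concentration of half-maximal effect; 0% = DMSO wells and -100% = cell-free medium wells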
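Viability of IDH1-knockdown HT-1080 fibrosarcoma cells was assessed by CellTiter-Glo after 48 h at 37 °C with titrated compound; concentration-effect curves were classified by fit quality and response size.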
An asterisk follows results filed as active; [ ] = dose if it differs, or a comment. This is a sample that favours compounds with a hit; in the whole collection about 19% have one here. Unless noted, calls come from the whole dose curve; as a rule, active = well fitted curve in the direction sought with a large enough effect; inconclusive = small, poorly fitted or top-dose-only effect, or another doubt; inactive = no such curve, though single readings can be large; an effect the other way counts as inactive or inconclusive. Unless noted, % is set by controls: 0 for no effect and ±100 for the full control effect.

CC(C(=O)Nc1ccc2c(c1)OCCO2)N(C)CC(=O)Nc1ccccc1Br (stereo not drawn) was read as IL1B secr inh -9.1, DT40 TDP1 no CPT -10.2%, uPA surface inh -9.0%, TDP1 cell CPT -6.4%, HT1080-NT tox 5.1% and HT1080 IDH1KD tx 8.8%.
Screening CCOC(=O)[C@@H]1[C@H]2COc3ccc(Br)cc3[C@@H]2N2C(=O)N(c3cccc(F)c3)C(=O)[C@]12C returned IL1B secr inh -5.0, DT40 TDP1 no CPT inconclusive, uPA surface inh -14.6%, TDP1 cell CPT inconclusive, HT1080-NT tox -0.1% and HT1080 IDH1KD tx -2.6%.
`CCCC1OC2C[C@@H]3[C@H]4CCC5=CC(=O)C=C[C@]5(C)[C@H]4C(O)C[C@]3(C)[C@]2(C(=O)CO)O1` (stereo partly drawn) gave DT40 TDP1 no CPT inconclusive and TDP1 cell CPT 11.2µM*.
Cc1onc(-c2ccccc2Cl)c1C(=O)OCC(=O)N1CCN(c2ccccc2)CC1 was read as IL1B secr inh 15.5, DT40 TDP1 no CPT 16.4µM*, uPA surface inh -1.8%, TDP1 cell CPT inconclusive, HT1080-NT tox 7.1% and HT1080 IDH1KD tx -8.3%.
Screening NCC1O[C@@H](OC2C(N)CC(N)C(O)C2O[C@@H]2OC(CO)C(O)C2O)C(N)C(O)C1O (stereo partly drawn) returned DT40 TDP1 no CPT -1.2% and TDP1 cell CPT -28.6%.
CC(C)(C)S(=O)N1Cc2cn(Cc3ccccc3)c(=O)cc2[C@H]1CCO (stereo partly drawn) was read as IL1B secr inh 6.2, DT40 TDP1 no CPT -8.9%, uPA surface inh 4.2%, TDP1 cell CPT -1.4%, HT1080-NT tox 3.5% and HT1080 IDH1KD tx 1.0%.
`CC1CCC(C(C)C)C(OCC(O)CNC(C)c2ccccc2)C1` (stereo not drawn) gave IL1B secr inh -107.9*, DT40 TDP1 no CPT 14.6µM*, uPA surface inh -3.5%, TDP1 cell CPT inconclusive, HT1080-NT tox 14.6µM* and HT1080 IDH1KD tx inconclusive.
`CCOc1ccc(-n2c(SCC(=O)N3CCC(C)CC3)nc3c([nH]c4ccccc43)c2=O)cc1` gave DT40 TDP1 no CPT 5.17µM* and TDP1 cell CPT 2.06µM*.
COc1ccc2cc([C@H](C)CO)ccc2c1 was read as DT40 TDP1 no CPT -13.4% and TDP1 cell CPT 13.3%.
C=CCNC(=S)NNC(=O)CCC(O)CCCCC (stereo not drawn) was read as IL1B secr inh 14.5, DT40 TDP1 no CPT 18.4µM*, uPA surface inh -1.8%, TDP1 cell CPT 14.6µM*, HT1080-NT tox -1.1% and HT1080 IDH1KD tx 8.7%.
CCN(Cc1ccccc1)C(=O)CN1C(=O)COc2ccc(S(=O)(=O)N3CCCCCC3)cc21 was read as IL1B secr inh 0.0, DT40 TDP1 no CPT 23.1µM*, uPA surface inh -11.7%, TDP1 cell CPT 20.6µM*, HT1080-NT tox -19.1% and HT1080 IDH1KD tx -13.4%.
For CCCCC(=O)N(c1ccc2oc(C)c(C(C)=O)c2c1)S(=O)(=O)c1ccc(F)cc1C the results were DT40 TDP1 no CPT 10.3µM* and TDP1 cell CPT 14.6µM*.
Screening COc1ccc(-c2[nH]c(-c3ccc(C)cc3)nc2SCC(=O)NC2CCCC2)cc1 returned IL1B secr inh -26.1, DT40 TDP1 no CPT inconclusive, uPA surface inh -14.4%, TDP1 cell CPT inconclusive, HT1080-NT tox -16.4% and HT1080 IDH1KD tx inconclusive.
Screening Cc1ccc(S(=O)(=O)CCC(=O)NCc2ccccc2Cl)cc1 returned IL1B secr inh 8.4, DT40 TDP1 no CPT -8.0%, uPA surface inh 2.3%, TDP1 cell CPT -12.6%, HT1080-NT tox 0.0% and HT1080 IDH1KD tx -2.9%.
For CC1CCN(S(=O)(=O)c2ccc3c(c2)N(CC(=O)N(C)Cc2ccccc2)C(=O)CO3)CC1 the results were DT40 TDP1 no CPT 20.6µM* and TDP1 cell CPT inconclusive.
Screening Cc1ccc(NC(=O)/C(C#N)=C/c2cc(C)n(-c3ccc(N4CCOCC4)c([N+](=O)[O-])c3)c2C)c(C)c1 returned IL1B secr inh -20.2, DT40 TDP1 no CPT 8.2µM*, uPA surface inh 3.1%, TDP1 cell CPT 7.31µM*, HT1080-NT tox 5.0% and HT1080 IDH1KD tx 2.8%.
`Nc1ncnc2c1ncn2[C@@H]1O[C@H](C(=O)N[C@@H](CO)Cc2ccccc2)[C@@H](O)[C@H]1O` gave IL1B secr inh 0.0, DT40 TDP1 no CPT -11.5%, TDP1 cell CPT 0.4%, HT1080-NT tox 27.7% and HT1080 IDH1KD tx 18.7%.
Screening CCOc1ccc2nc(NC(=O)c3ccccn3)sc2c1 returned IL1B secr inh -97.9*, DT40 TDP1 no CPT 0.651µM*, uPA surface inh -6.9%, TDP1 cell CPT 0.82µM*, HT1080-NT tox inconclusive and HT1080 IDH1KD tx 16.4µM*.
Screening C=CCn1c(=NC(=O)CC)n(C)c2ccccc21 returned IL1B secr inh 22.1, DT40 TDP1 no CPT -0.4%, uPA surface inh 3.3%, TDP1 cell CPT inconclusive, HT1080-NT tox 16.1% and HT1080 IDH1KD tx 9.5%.
Screening Cn1cccc1C1CCCN1CC(=O)Nc1ccc(F)c(F)c1F (stereo not drawn) returned IL1B secr inh -18.8, DT40 TDP1 no CPT -20.8%, uPA surface inh -17.6%, TDP1 cell CPT inconclusive, HT1080-NT tox -10.5%[9.24 µM] and HT1080 IDH1KD tx -0.9%.
Screening O=C(NC(=S)Nc1ccc(Cl)cc1)c1ccccc1 returned IL1B secr inh -17.4, DT40 TDP1 no CPT 3.2%, uPA surface inh -1.3%, TDP1 cell CPT 13.8%, HT1080-NT tox inconclusive and HT1080 IDH1KD tx 10.0%.
`COc1ccccc1N(CC(O)COc1ccccc1)S(=O)(=O)c1ccccc1` (stereo not drawn) gave IL1B secr inh -0.4, DT40 TDP1 no CPT inconclusive, uPA surface inh 18.6%, TDP1 cell CPT inconclusive, HT1080-NT tox 7.6% and HT1080 IDH1KD tx 8.8%.
CCOC(=O)c1sc(NC(=O)CN2C(=O)NC3(CC(C)CC(C)(C)C3)C2=O)cc1C (stereo not drawn) was read as IL1B secr inh -29.6, DT40 TDP1 no CPT 18.4µM*, uPA surface inh -8.5%, TDP1 cell CPT inconclusive, HT1080-NT tox inconclusive and HT1080 IDH1KD tx inconclusive.
`Cn1ncc([N+](=O)[O-])c1C(=O)Nc1nc2ccccc2n1CCN1CCCCC1` gave IL1B secr inh inconclusive, DT40 TDP1 no CPT inconclusive, uPA surface inh -2.5%, TDP1 cell CPT -19.7%, HT1080-NT tox 3.4% and HT1080 IDH1KD tx 5.1%.
Screening COc1cc(/C=C2\SC(N3CCCCC3)=NC2=O)cc(OC)c1OC returned IL1B secr inh inconclusive, DT40 TDP1 no CPT 11.6µM*, uPA surface inh -12.0%, TDP1 cell CPT 20.6µM*, HT1080-NT tox -4.4% and HT1080 IDH1KD tx -8.1%.
O=C(NC1CCCCC1)c1ccc(Cn2c(SCc3ccccc3F)nc3cccnc32)cc1 was read as DT40 TDP1 no CPT 16.4µM* and TDP1 cell CPT inconclusive.
COc1cc(OC)c2c(-c3ccccc3)cc(=O)oc2c1C(CCN1CCCCC1)c1ccc2c(c1)OCO2 (stereo not drawn) was read as IL1B secr inh -3.7, DT40 TDP1 no CPT 7.31µM*, uPA surface inh inconclusive, TDP1 cell CPT 9.2µM*, HT1080-NT tox 1.3% and HT1080 IDH1KD tx -14.4%.

Screens from PubChem BioAssay.
